# Measurements: PubChem BioAssay (NCATS)
# Inconclusive results are not listed. Where a call stands in place of a potency, no number is given. Activity calls are given as the source filed them. Calls follow the shape of the dose curve; as a rule, active = well fitted curve in the direction sought with a large enough effect; inconclusive = small, poorly fitted or top-dose-only effect, or another doubt; inactive = no such curve, though single readings can be large; an effect the other way counts as inactive or inconclusive.
# What was measured:
# [1] = qHTS Screen of the MIPE 4.0 Collection Against Ewings Sarcoma (TC32) (AID 1259256); also: nearly all actives have a fitted effect of over 45% in size; also: potency is read from the fitted curve at half-maximal effect
# Summary of the method: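 Compound titrations go onto adherent log-phase cells 4 h after seeding, incubate 48 h at 37C, then CellTiter-Glo luminescence reports viability relative to DMSO and cell-free controls.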
# [2] = Identifying Small Molecule Inhibitors of Pancreatic Cancer Stem Cells (A2780, Spheroid) (AID 1259357); conditions: Potency: A2780 spheroid viability;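 also: compound exposure lasted 48 h before the ATP luminescence read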; also: potency is read from the fitted curve at half-maximal effect
# Summary of the method: (§1)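 Endpoint: ATP-based luminescence, 48 h drug exposure. Bortezomib at 9.2 uM final as full-kill control; DMSO vehicle as negative control; activity normalized between vehicle and cell-free wells.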
# [3] = Identifying Small Molecule Inhibitors of Pancreatic Cancer Stem Cells (SN12C, Adherent) (AID 1259358);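 also: cell survival measured after 48 h of compound exposure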; also: potency is read from the fitted curve at half-maximal effect
# Summary of the method: (§2)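 Viability is scored by CellTiter-Glo luminescence 48 h after dosing, expressed as percent activity against vehicle and no-cell references. Spheroid formats rely on cells cultured 14 days in stem cell media beforehand.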
# [4] = Identifying Small Molecule Inhibitors of Pancreatic Cancer Stem Cells (SN12C, Spheroid) (AID 1259360); conditions: Potency: SN12C spheroid viability; also: potency is read from the fitted curve at half-maximal effect
# Summary of the method: as §1
# [5] = Identifying Small Molecule Inhibitors of Pancreatic Cancer Stem Cells (A278, Adherent) (AID 1259361); also: nearly all actives have a fitted effect of over 35% in size
# Summary of the method: as §2
# [6] = P-glycoprotein substrates identified in KB-3-1 adenocarcinoma cell line, qHTS therapeutic library screen (AID 1346986); also: nearly all actives have a fitted effect of over 60% in size;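 also: potency is read from the fitted curve at half-maximal effect; potency is for cytotoxicity meaning loss of cell viability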
# Summary of the method: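 72 h cell-killing screen, 500 cells/well, CellTiter-Glo luminescence. Paired lines KB-3-1/KB-8-5-11; P-gp dependence checked by tariquidar co-treatment and HEK-293 MDR-19 versus empty-vector cells.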
# [7] = Identifying Small Molecule Inhibitors of Pancreatic Cancer Stem Cells (Panc1, Adherent) (AID 1259362); conditions: Potency: viability;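 also: compound exposure lasted 48 h before the viability read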
# Summary of the method: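 Cytotoxicity read by CellTiter-Glo luminescence after 48 h compound exposure at 37C; percent activity scaled between DMSO-treated cells and cell-free wells. Spheroid formats used cells pre-formed 14 days in stem cell media on hydrogel.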
# [8] = Identifying Small Molecule Inhibitors of Pancreatic Cancer Stem Cells (Panc1, Spheroid) (AID 1259359);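 also: compound exposure lasted 48 h before reading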; also: potency is read from the fitted curve at half-maximal effect
# Summary of the method: as §2
# [9] = qHTS assay to identify small molecule inhibitors of chordoma cells - UCH-1 (AID 1259355); also: nearly all actives have a fitted effect of over 55% in size
# Summary of the method: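 A 48hr growth-inhibition format: each drug tested at 15 concentrations together with added auranofin, camptothecin, doxorubicin, rubitecan and topotecan, with cell viability quantified as CellTiter-Glo luminescence.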
# [10] = qHTS assay to identify small molecule inhibitors of chordoma cells - UCH-2 (AID 1259356); also: series mostly up to about 46 µM
compound,measurement,setting,value
COc1cc(F)c(F)c(Nc2ccc(I)cc2F)c1NS(=O)(=O)C1(C[C@H](O)CO)CC1,Potency,[1],11.8 µM (active)
same,Potency,[2],inactive
same,Potency,[3],20.9 µM (active)
same,Potency,[4],inactive
same,IC50 (viability decrease),[5],20.9 µM (active)
same,Potency,[6],inactive
Cn1c(=O)c(F)c(Nc2ccc(I)cc2F)c2c(=O)n(C[C@@H](O)CO)cnc21,Potency,[1],inactive
same,Potency,[3],0.418 µM (active)
same,Potency,[4],8.33 µM (active)
O=C1[C@H](Cc2ccc(O)cc2)N2C(=O)CCN(C(=O)NCc3ccccc3)[C@H]2CN1Cc1cccc2ccccc12,Potency,[1],1.87 µM (active)
same,Potency,[3],16.6 µM (active)
same,Potency,[4],20.9 µM (active)
same,IC50 (viability decrease),[5],1.05 µM (active)
O=C(O)[C@@H](c1ccc(OCc2ccc3ccccc3n2)cc1)C1CCCC1,Potency,[1],inactive
same,Potency,[3],inactive
same,Potency,[4],inactive
COc1cc2nccc(Oc3ccc(NC(=O)NC4CC4)c(Cl)c3)c2cc1C(N)=O,Potency,[1],1.05 µM (active)
same,Potency,[3],18.7 µM (active)
same,Potency,[4],inactive
same,Potency,[6],inactive
COc1ccc(CCN2CCN(CCCc3ccccc3)CC2)cc1OC,Potency,[1],inactive
same,Potency,[4],13.2 µM (active)
COc1cccc2cc(-c3nc(C4CCC(C(=O)O)CC4)n4ncnc(N)c34)[nH]c12 (stereo not drawn),Potency,[1],0.526 µM (active)
same,Potency,[3],0.833 µM (active)
same,Potency,[4],0.372 µM (active)
same,Potency,[6],1.3 µM (active)
Cc1cc([C@@H](C)Nc2ccccc2C(=O)O)c2nc(N3CCOCC3)cc(=O)n2c1,Potency,[1],34 µM (active)
same,Potency,[3],9.35 µM (active)
same,Potency,[4],14.8 µM (active)
Fc1ccc(Cl)cc1-c1nc(Nc2ccncc2)c2nccnc2n1,Potency,[1],1.32 µM (active)
same,Potency,[3],inactive
same,Potency,[4],inactive
same,IC50 (viability decrease),[5],inactive
same,Potency,[7],inactive
same,Potency,[6],inactive
OCCn1cc(-c2cnc3nnn(Cc4ccc5ncccc5c4)c3n2)cn1,Potency,[1],inactive
same,Potency,[3],inactive
CCc1cncnc1N1CCN(Cc2nc3ccc(C(F)(F)F)cc3[nH]2)CC1,Potency,[1],16.6 µM (active)
same,Potency,[4],14.8 µM (active)
CCc1cc(Nc2nccc(-c3c(-c4ccc(OC)c(C(=O)Nc5c(F)cccc5F)c4)nc4ccccn34)n2)c(OC)cc1N1CCC(N2CCN(S(C)(=O)=O)CC2)CC1,Potency,[1],16.6 µM (active)
same,Potency,[3],inactive
same,Potency,[4],inactive
same,IC50 (viability decrease),[5],inactive
CCn1c(-c2nonc2N)nc2cnc(Oc3cccc(NC(=O)c4ccc(OCCN5CCOCC5)cc4)c3)cc21,Potency,[1],5.9 µM (active)
same,Potency,[3],inactive
same,Potency,[6],3.66 µM (active)
CN(C)c1ccc(C2Nc3ccc4ccccc4c3C3=C2C(=O)CC(C)(C)C3)cc1Br (stereo not drawn),Potency,[1],16.6 µM (active)
same,Potency,[4],inactive
Cc1cc(Nc2nc(N[C@@H](C)c3ncc(F)cn3)ncc2Cl)n[nH]1,Potency,[1],16.6 µM (active)
same,Potency,[3],inactive
same,Potency,[4],inactive
same,IC50 (viability decrease),[5],inactive
COc1ccc(-c2ccc3c(N4CCOCC4)nc(N4C[C@@H](C)O[C@@H](C)C4)nc3n2)cc1CO,Potency,[1],0.59 µM (active)
same,Potency,[8],1.05 µM (active)
same,Potency,[4],0.372 µM (active)
CC1(C)CNc2cc(NC(=O)c3cccnc3NCc3ccncc3)ccc21,Potency,[1],5.26 µM (active)
same,Potency,[4],inactive
O=c1[nH]c(-c2ccc(C(F)(F)F)cc2)nc2c1CSCC2,Potency,[1],23.5 µM (active)
same,Potency,[3],inactive
same,Potency,[4],inactive
same,IC50 (viability decrease),[5],inactive
same,Potency,[6],inactive
NC(=O)c1ccc(-c2nc(-c3ccc4c(c3)OCO4)c(-c3ccccn3)[nH]2)cc1,Potency,[1],inactive
same,Potency,[3],inactive
same,Potency,[4],inactive
same,IC50 (viability decrease),[5],inactive
same,Potency,[7],inactive
same,Potency,[6],inactive
O=S(=O)(N=Cc1c(O)ccc2ccccc12)c1cccs1,Potency,[1],0.372 µM (active)
same,Potency,[3],inactive
same,Potency,[4],inactive
same,IC50 (viability decrease),[5],inactive
CC(C)OC(=O)C1=CN(C(=O)c2ccc(F)c(F)c2)CC(C)(C)c2c1[nH]c1ccccc21,Potency,[1],inactive
same,Potency,[3],inactive
same,Potency,[4],inactive
same,IC50 (viability decrease),[5],inactive
CCOc1cc(C=C2C(=O)N(c3ccccc3)N=C2C)cc(Cl)c1OCC(=O)OC,Potency,[1],5.9 µM (active)
same,Potency,[3],inactive
same,Potency,[4],inactive
CS(=O)(=O)c1cccc(CNc2nc(Nc3ccc4c(c3)CCC(=O)N4)ncc2C(F)(F)F)c1,Potency,[1],11.8 µM (active)
same,Potency,[3],inactive
same,Potency,[4],inactive
same,IC50 (viability decrease),[5],3.72 µM (active)
CCOc1ccn(-c2ccc(F)cc2)c(=O)c1C(=O)Nc1ccc(Oc2ccnc(N)c2Cl)c(F)c1,Potency,[1],23.5 µM (active)
same,Potency,[3],18.7 µM (active)
Cn1cc(-c2ccc3nnc(C(F)(F)c4ccc5ncccc5c4)n3n2)cn1,Potency,[1],0.833 µM (active)
same,Potency,[3],inactive
same,IC50 (viability decrease),[5],inactive
Cc1cccc(-c2[nH]c(C(C)(C)C)nc2-c2ccc3nccnc3c2)n1,Potency,[1],20.9 µM (active)
same,Potency,[8],8.33 µM (active)
same,Potency,[4],inactive
same,Potency,[6],3.26 µM (active)
CCOc1cc(C(=O)Nc2ccc(Cl)c(-c3nc4ccccc4[nH]3)c2)cc(OCC)c1OCC,Potency,[1],20.9 µM (active)
same,Potency,[3],inactive
same,Potency,[4],inactive
same,IC50 (viability decrease),[5],inactive
CCN(c1ccccc1)c1cc(NC)[n+](C)c(C)n1,Potency,[1],16.6 µM (active)
same,Potency,[3],inactive
same,Potency,[4],inactive
same,IC50 (viability decrease),[5],inactive
same,Potency,[7],inactive
CCn1c(-c2nonc2N)nc2c(C#CC(C)(C)O)ncc(OC[C@H]3CCCNC3)c21,Potency,[1],18.7 µM (active)
same,Potency,[3],inactive
same,Potency,[8],inactive
Cc1c(CN2CCN(C(=O)C(C)C)CC2)sc2c(N3CCOCC3)nc(-c3cnc(N)nc3)nc12,Potency,[1],0.0662 µM (active)
same,Potency,[3],0.0935 µM (active)
same,Potency,[4],0.166 µM (active)
Nc1nccc(-c2ccc3noc(-c4ccc(Cl)cc4)c3c2)n1,Potency,[1],23.5 µM (active)
same,Potency,[4],inactive
C[C@]1(c2nc3c(C(N)=O)cccc3[nH]2)CCCN1,Potency,[1],18.7 µM (active)
same,Potency,[3],inactive
same,IC50 (viability decrease),[5],18.7 µM (active)
CS(=O)(=O)c1ccc(C(=O)Nc2ccc(Cl)c(-c3ccccn3)c2)c(Cl)c1,Potency,[1],inactive
same,Potency,[3],inactive
same,Potency,[4],inactive
COc1ccc(-c2c(-c3ccc(O)cc3O)n[nH]c2C)cc1,Potency,[1],inactive
same,Potency,[2],inactive
same,Potency,[4],inactive
same,IC50 (viability decrease),[5],26.4 µM (active)
Nc1cccc(S(=O)(=O)N2CCCN(S(=O)(=O)c3ccc4c(c3)OCCO4)CC2)c1,Potency,[1],inactive
same,Potency,[3],inactive
same,Potency,[8],5.26 µM (active)
same,Potency,[4],inactive
same,IC50 (viability decrease),[5],inactive
CC1(C)SCCN(S(=O)(=O)c2ccc(OCC#CCO)cc2)[C@@H]1C(=O)NO,Potency,[1],inactive
same,Potency,[3],inactive
same,Potency,[4],inactive
same,IC50 (viability decrease),[5],inactive
same,Potency,[6],inactive
Oc1cccc(-c2nc(N3CCOCC3)c3oc4ncccc4c3n2)c1,Potency,[1],0.0762 µM (active)
same,Potency,[2],0.833 µM (active)
same,IC50 (viability decrease),[5],0.105 µM (active)
same,Potency,[6],0.58 µM (active)
NC(=O)c1ccc(I)c([N+](=O)[O-])c1,Potency,[1],inactive
same,Potency,[3],inactive
same,Potency,[4],inactive
same,IC50 (viability decrease),[5],inactive
COCCNCCCn1c(C(=O)CF)c(-c2ccc(C)cc2)c2c(N)ncnc21,Potency,[2],inactive
same,Potency,[3],inactive
same,IC50 (viability decrease),[5],18.7 µM (active)
CCCCCCCc1ccc(CCc2cccc(O)c2C(=O)O)cc1,Potency,[2],inactive
same,Potency,[3],inactive
Cc1ccc(-n2nc(C(C)(C)C)cc2NC(=O)Nc2ccc(OCCN3CCOCC3)c3ccccc23)cc1,Potency,[1],20.9 µM (active)
same,IC50 (viability decrease),[5],18.7 µM (active)
same,Potency,[6],inactive
COc1ccccc1[C@H](c1cccc2ccccc12)[C@@](C)(C#N)C(=O)N1CCC(c2cccc(C(F)(F)F)c2)CC1,Potency,[1],13.2 µM (active)
same,Potency,[4],inactive
same,IC50 (viability decrease),[5],6.62 µM (active)
same,Potency,[7],inactive
O=C(c1cc(Cc2n[nH]c(=O)c3ccccc23)ccc1F)N1CCN(C(=O)C2CC2)CC1,Potency,[1],3.72 µM (active)
same,Potency,[4],18.7 µM (active)
Nc1nc2ccc(OC(F)(F)F)cc2s1,Potency,[9],inactive
same,outcome,[10],inactive
CCOC(=O)N[C@@H]1CC[C@@H]2[C@@H](C1)C[C@H]1C(=O)O[C@H](C)[C@H]1[C@@H]2C=Cc1ccc(-c2cccc(F)c2)cn1,Potency,[1],18.7 µM (active)
same,Potency,[4],14.8 µM (active)
O=C(Nc1cccnc1)N1CCC(Cc2cccc(Oc3ccc(C(F)(F)F)cn3)c2)CC1,Potency,[2],18.7 µM (active)
same,Potency,[4],inactive
Cc1cccc(-c2nn(C(=S)Nc3ccccc3)cc2-c2ccnc3ccccc23)n1,Potency,[1],inactive
same,Potency,[7],inactive
same,Potency,[6],inactive
O=C(O)CCc1ccc(NCc2cccc(Oc3ccccc3)c2)cc1,Potency,[1],inactive
same,Potency,[4],inactive
same,IC50 (viability decrease),[5],inactive
